Results filed as inconclusive are left out. A number with no mark means an inactive call. Activity calls are given as the source filed them. Calls follow the shape of the dose curve; as a rule, active = well fitted cell-killing curve with a large enough effect in the repeat runs; inconclusive = weak or mixed curves; inactive = flat fitted curve, though single readings scatter.
Test: qHTS assay to identify small molecule antagonists of the TGF-beta/Smad signaling pathway - cell viability counter screen (AID 1346824); also: nearly all actives have a fitted effect of over 50% in size
Settings: SBE-bla HEK293T viability, CellTiter-Glo luminescence; series mostly up to 76.8 µM; viability change, negative = cytotoxic: at the top concentration
Outline: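 Cytotoxicity counter-screen run in the same wells as the beta-lactamase Smad reporter read: CellTiter-Glo luminescence after 30 min at room temperature. HEK 293T SBE-bla cells had 5 hr compound exposure at 37 C with TGF-beta1 (0.25 ng/mL stock).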
% is scaled to controls: 0 for no effect and ±100 for the full control effect; potency is read from the fitted curve at half-maximal effect.

Row | SMILES | viability change, negative = cytotoxic | Potency
1 | CCCCC(CC)COC(=O)OOC(C)(C)C (centres undefined) | -10.1% | 
2 | O=C1C2(Cl)C3(Cl)C4(Cl)C(Cl)(Cl)C5(Cl)C3(Cl)C1(Cl)C5(Cl)C24Cl (centres undefined) | -1.1% | 
3 | CNC(=O)O/N=C(\C)C(C)S(C)(=O)=O (centres undefined) | 2.43% [at 725 µM] | 
4 | O=c1[nH]c2cc(Cl)ccc2n1C1CCNCC1 | -9.6% [at 35.3 µM] | 
5 | CC(=O)[O-].CC(=O)[O-].[Co+2] | -4.89% | 
6 | CCOP(=O)(OCC)Oc1nc(Cl)c(Cl)cc1Cl | -20% | 
7 | Cc1cc(C2CC2)nc(Nc2ccccc2)n1 | -6.72% | 
8 | CN(C)CCc1c[nH]c2ccccc12 | 3.97% | 
9 | O.O.O.O=C([O-])[C@H]([O-])[C@@H]([O-])C(=O)[O-].O=C([O-])[C@H]([O-])[C@@H]([O-])C(=O)[O-].[K+].[K+].[Sb+3].[Sb+3] | 1.05% | 
10 | O=c1[nH]c(Cl)c(Cl)cc1Cl | -1.25% | 
11 | [C-]1=CC=CC1.[Cl][Zr+2][Cl].c1cc[cH-]c1 | 2.17% | 
12 | Clc1ccc(C2(Cn3cncn3)OCCO2)c(Cl)c1 | 2.1% | 
13 | CCC[CH2][Sn]([CH2]CCC)([CH2]CCC)[O][Sn]([CH2]CCC)([CH2]CCC)[CH2]CCC |  | 1510 nM (active)
14 | C1=CCC=C1 | 1.71% | 
15 | Nc1ccccc1-c1ccccc1 | -1.26% | 
16 | CCOP(=S)(NC(C)C)Oc1ccccc1C(=O)OC(C)C (centres undefined) | -16.1% | 
17 | Cc1c([N+](=O)[O-])c(C)c([N+](=O)[O-])c(C(C)(C)C)c1[N+](=O)[O-] | -8% | 
18 | ClC1=C(Cl)[C@]2(Cl)[C@@H]3[C@H]4C[C@H]([C@@H]5O[C@H]45)[C@@H]3[C@@]1(Cl)C2(Cl)Cl | -15.6% | 
19 | CC(C)Br | 0.675% | 
